Experimental data: PubChem BioAssay AID1259343 (VanderVen Lab, College of Veterinary Medicine, Cornell …, 2017)
Hit rate of the full screen: of about 6,200 compounds, about 2,900 (47%) were called active. The set was probably picked from earlier hits. This is one part of the list. A number with no mark means an inactive call. No stated cut-off is given here; in the data, active means inhibition above about 50%; inactive means the rest.

test: Mycobacterium tuberculosis growth inhibition, primary screen (AID 1259343); details: inhibition: at 10 µM, hits give high values; outcome: 10 uM

SMILES | inhibition
CN1C(=CC=NN=c2sc3ccccc3n2C)C(C)(C)c2ccccc21 | 4.19%
CCOc1ccc(OCCOc2ccc([N+](=O)[O-])cc2)cc1 | 26.5%
O=C(Nc1nc(-c2ccc(Cl)cc2)cs1)C1CC(=O)N(C2CC2)C1 (centres undefined) | 21.7%
CCCCn1c(O)c(C=Nc2ccccc2C(=O)O)c(C)c(C#N)c1=O | -10.6%
Clc1ccc(C(c2ccc(Cl)cc2)N2CCNCC2)cc1 | 42.8%
CCN1c2ccccc2N(C)[C@]1(C)c1ccccc1 | 68.3% (active)
CC1CCN(C(=O)CCc2nc(-c3ccc(F)cc3)no2)CC1 | 87.9% (active)
OCCN(C=NC1=NN(c2cccc(C(F)(F)F)c2)CC1)CCO | 83.2% (active)
CCOC(=O)C(C)Oc1ccc2c(=O)c(Oc3ccc(OCC)cc3)coc2c1 (centres undefined) | 22.8%
C=CCSc1nn2c(=O)c3ccccc3nc2s1 | 97.6% (active)
Cc1nc2nc(CC(=O)N3CCOCC3)nn2c(C)c1Cl | 52.5% (active)
CCCCNC(=S)N(C)N=Cc1ccc(C)s1 | -20.6%
COC(=O)COc1ccc2c(=O)c(Oc3ccc(OC)cc3)coc2c1 | 8.04%
Cc1ccc(-n2c(-c3ccc(Cl)cc3)cc(C(=O)N3CCN(c4cccc(Cl)c4)CC3)c2C)cc1 | 33.6%
O=C(C=Cc1ccco1)Nc1sc2c(c1C(=O)O)CCCC2 | 8.18%
Cc1nc(C2(NC(=O)c3ccc4c(c3)OCCCO4)CCCCC2)no1 | 5.32%
CC(C)c1cc(C(=O)NC2CCN(c3cccc(F)c3)CC2)n[nH]1 | 41.4%
CN(Cc1nc2ccccc2s1)C(=O)CCc1nnc(CCc2c[nH]c3ccccc23)o1 | 22.7%
CC1(Oc2ccccc2-c2ccno2)CCN(Cc2ccc(-c3ccccc3)o2)C1 (centres undefined) | 25.5%
CCCCN=C1NN=C(C23CC4CC(CC(C4)C2)C3)C(C)S1 (centres undefined) | 82.7% (active)
Cc1ccc2oc(=O)n(CCCOc3ccccc3C)c2c1 | 95.8% (active)
CCOC(=O)c1nn(-c2cccc(C)c2)c(=O)c2c(N)scc12 | 89.5% (active)
Clc1ccccc1C1CCN(Cc2nc(-c3cccs3)no2)C1 (centres undefined) | 96.1% (active)
Fc1ccc(CSc2ncnc3c2nnn3Cc2ccc(F)cc2)cc1 | -6.41%
N#CC(=Cc1ccc(Sc2ccccc2)o1)C(=O)NC1CCCCC1 | 92.9% (active)

SMILES | inhibition
COc1ccc(NC(=O)c2sc(=O)n(Cc3ccc(OC(F)(F)F)cc3)c2C)cc1 | 55.9% (active)
CC(C)CC(NC(=O)c1ccc(Cl)cc1Cl)C(=O)Nc1ncn[nH]1 (centres undefined) | 3.98%
CC1COCCN1C(=O)NC(c1cc(F)ccc1F)C1CC1 (centres undefined) | -42.7%
Brc1ccccc1CNCC1COc2ccccc2O1 (centres undefined) | -26.4%
CCCCSc1nsc(NC(C)=O)n1 | 71.7% (active)
O=[N+]([O-])c1ccc(Oc2ccc(-c3ccccc3)cc2)cc1 | -41%
O=C(c1ccc(-c2ccccc2)cc1)C1CCCN(C(=O)c2ccsc2)C1 (centres undefined) | 74.6% (active)
Oc1ccc2ccccc2c1C=NC1CC1 | 37.4%
O=C(O)c1cccc(=O)n1CCOc1ccccc1Cl | 53.1% (active)
Cc1cc(N)n(-c2nc3c(cnn3-c3ccccc3)c(=O)[nH]2)n1 | 5.14%
C=CCSc1nnc(NC(=O)c2cc(Br)ccc2Cl)s1 | 9.41%
N#Cc1ccc(CON=Cc2ccccc2)cc1 | 70.7% (active)
CN=c1scc(-c2ccccc2F)n1N=Cc1ccccc1 | -1.69%
CCCNC(=O)C1(C)CCN(Cc2csc(-c3ccc(Cl)cc3)n2)C1 (centres undefined) | 30.7%
Cc1ccc(CC2CCCN(c3cn[nH]c(=O)c3Cl)C2)cc1 (centres undefined) | 41.4%
N[C@@H](CO)C(=O)Nc1ccc(Cc2ccccc2)cc1 | 89.6% (active)
CCc1ccc(-c2ccc(=O)n(Cc3ccccc3C)n2)cc1 | 14.8%
CC1=NN(c2ccc(Cl)cc2)C(=O)C12Cc1ccccc1N1CCCCC12 (centres undefined) | 19.5%
C=CCn1c(=NC(=O)c2ccc(OC)cc2)sc2cccc(OC)c21 | 39.7%
Cc1ccc(CNC(=O)c2c(O)nc3sccn3c2=O)cc1 | 74.4% (active)
CN(C)c1ccccc1NC(=O)c1ccccc1OC(F)F | 23.1%
N#Cc1ccc(S(=O)(=O)NC(=O)c2sccc2C2CC2)cc1 | 67.6% (active)
O=S(=O)(Nc1nc2ccccc2nc1Cl)c1cccc(C(F)(F)F)c1 | 38.5%
CC(=NNC(=S)NC1CCCCC1)c1ccc(C)o1 | -13.8%
Clc1ccc(C2=Nn3c(nnc3C3CCCCC3)SC2)c(Cl)c1 | -20.9%

SMILES | inhibition
Fc1ccc(NN=Cc2ccc3c(c2)OCO3)c(F)c1 | 81.8% (active)
NC(c1csc(Nc2nncc3ccccc23)n1)c1ccccc1Cl (centres undefined) | 58.8% (active)
Cc1noc(-c2ccc(C(=O)NCCC(C)C)cc2)n1 | -1.14%
COc1ccc(-c2ccc(C(=O)N3CCC(C(N)=O)C3)c(F)c2)cc1 (centres undefined) | 69.6% (active)
Cc1oc(C)c(C(=O)NC2(c3ccccc3)CCC2)c1Br | 20.5%
Cc1cc(=O)[nH]c(-n2nc(C)cc2NC(=O)C2CCCCC2)n1 | 101% (active)
CC(C)(C)C1CCc2c(C(=O)N/N=C\c3ccoc3)csc2C1 (centres undefined) | 79.8% (active)
CC(C)(C)N=C1NN=C(c2c[nH]c3ccccc23)CS1 | -10%
COCC(=O)Nc1ccccc1-c1ccc(C(C)C)cc1 | 48.2%
O=C(Cn1cnc([N+](=O)[O-])n1)Nc1cc(Oc2cccc(Cl)c2)cc([N+](=O)[O-])c1 | -2.49%
CS(=O)(=O)Nc1cc(Cl)ccc1Sc1ccc(F)cc1 | 76.2% (active)
Cc1ccc(-c2ncc(C(=O)NC(C)C)s2)c(C)c1 | 61.8% (active)
Cc1cccc(OC2CN(c3nc(-c4ccccn4)nc4c3CCNC4)C2)c1 | 26.7%
O=C(NCC1COc2ccccc2O1)C1Cc2cc(Cl)ccc2O1 (centres undefined) | 67% (active)
O=C(Nc1nnc(C2CC(=O)N(c3ccccc3)C2)o1)C1=COCCO1 (centres undefined) | 93.6% (active)
O=C(/C=C/c1ccc([N+](=O)[O-])s1)Nc1nnc(C2COc3ccccc3O2)o1 (centres undefined) | 101% (active)
CC(=O)Oc1ccc2c(=O)c(-c3ccc4c(c3)OCCO4)c(C)oc2c1OC(C)=O | 26.1%
Cc1ccc(-n2ncc3c(C4CC4)nn(C)c(=O)c32)cc1C | 47.4%
CCc1cc(=O)[nH]c(-n2nc(C)cc2NC(=O)c2ccccc2)n1 | 102% (active)
Fc1ccccc1CSc1ncnc2c1nnn2Cc1ccccc1 | 10.4%
Cc1ccc(CSc2nc(=O)n3ccc(C)cc3n2)cc1 | 24.5%
CC(C)(C)n1c(NC(=O)c2ccc(F)cc2Cl)nc2ccccc21 | -8.71%
Cn1nc(C(F)(F)F)cc1-c1ccc(C(=O)O)s1 | 46.4%
N#Cc1ccc(CSc2nnc(-c3ccccc3)o2)cc1 | -28.8%
CN=c1scc(C)n1N=Cc1cc(Br)c(O)c(Br)c1 | -24.1%

SMILES | inhibition
Oc1ccc(N2CCN(Cc3nc(-c4ccc(C(F)(F)F)cc4)no3)CC2)cc1 | 72.1% (active)
CCCCn1c(O)c(C=Nc2cccc(C)c2)c(C)c(C#N)c1=O | -35.7%
Clc1ccc2nc(SCc3nnc(C4CCC4)o3)[nH]c2c1 | 16.7%
O=c1c(NCc2ccc(F)cc2)nccn1Cc1ccc(Cl)cc1 | 96.5% (active)
CC(=O)/C(=N/Nc1ccc(C)cc1)N1CCOCC1 | 94.7% (active)
Cc1cc(O)c(S(=O)(=O)c2cc(Cl)c(Cl)cc2Cl)c(=O)[nH]1 | 60.9% (active)
CCCc1cc(=O)[nH]c(-n2nc(C)cc2NC(=O)c2ccc(Br)cc2)n1 | 99.8% (active)
CC(C)CCOc1ncnc2c1sc1nc3c(cc12)COC(C)(C)C3 | 63.6% (active)
Cc1ccc(NC(=O)c2cc3c(C(F)(F)F)cc(=O)[nH]c3o2)c(Cl)c1 | 101% (active)
O=C(CCc1nnc(CCc2c[nH]c3ccccc23)o1)N1CCC(c2ccccc2Cl)C1 (centres undefined) | 33.4%
O=C(/C=C/c1ccc(-c2cccc([N+](=O)[O-])c2)o1)N1CCCCC1 | 80.3% (active)
c1ccc(-c2nc3c(NC4CCCCC4)nccc3[nH]2)cc1 | 76.1% (active)
COC(=O)C1CCC2C3CC=C4CC(O)CCC4(C)C3CCC12C (centres undefined) | 79.9% (active)
CN(CCCOc1ccccc1Cl)S(=O)(=O)NCc1ccccc1 | 56.2% (active)
CCOc1ccc(NC(=O)c2ccc(Cl)o2)cc1 | 17%
Fc1ccc(NN=Cc2ccc3c(c2)OCCO3)c(F)c1 | 37%
CN(C)CC[C@H](c1ccc(Cl)cc1)c1ccccn1 | 35.8%
Nc1c(C(=O)CCC(=O)O)oc2ccc(Cl)cc12 | 20.1%
Cc1ccc(CS(=O)(=O)Cc2csc(CCC(C)C)n2)cc1 | 96% (active)
CCc1c(C)nc(-n2nc(C)cc2NC(=O)c2cccc(C)c2)[nH]c1=O | 101% (active)
CCCc1cc(N2CCCC2)n2nc3nc(C)cc(C)c3c2n1 | 22%
Cc1ccccc1OCC(=O)N1CCOC(COCc2ccccc2F)C1 (centres undefined) | 72.4% (active)
CCc1cc(=O)[nH]c(-n2nc(C)cc2NC(=O)C(C)(C)Oc2ccc(Cl)cc2)n1 | -31%
CN(Cc1ccsc1)C(=O)CCc1nnc(CCCc2ccccc2)o1 | inactive
